# Reference: the supplement of paper PMC4723716
# ± gives the uncertainty stated by the source. Over roughly 9,900 compounds, “viability index relative to DMSO control” has its median near 1; the lowest 2% begin near 0.85. What follows is part of a selection rich in the lowest values, with near analogues and random picks from the rest.
# Test system: Plasmodium falciparum NF54 stage V gametocytes
# Experiment: viability index relative to DMSO control (fraction); higher = less gametocyte killing
# Conditions: 2.5 µM, incubation time: 72 h
# How it was run: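 Stage V gametocytes of P. falciparum NF54 were held in serum-free screening medium at 0.75% gametocytemia and 1.25% hematocrit, 10 µl per well of a 1,536-well plate, and exposed to compound at 2.5 µM for 72 hr at 37°C under low oxygen. A 3 µl mix of 2.5 µM MitoTracker Red CMXRos with 0.13% saponin was then added for one to two hours, after which one field per well was imaged and red particles of 20–70 µm2 were counted. The viability index equals this count divided by the plate mean from wells given solvent alone.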
# [1] = library set: Broad Institute DOS
# [2] = library set: Broad Institute Blood Stage
smiles,measurement,setting,value
COc1ccc2c3c([C@@H](CO)NC[C@]33CN(CC4CCOCC4)C3)n(C)c2c1,viability index,[1],1.07 ± 0.029
C[C@H](CO)N1C[C@H](C)[C@H](CN(C)Cc2ccc(Oc3ccccc3)cc2)Oc2ccc(N(C)C)cc2C1=O,viability index,[1],1.01 ± 0.043
O=C(CCN1CCCCC1)N[C@H]1CC[C@@H](CCn2cc(-c3cccc(F)c3)nn2)O[C@H]1CO,viability index,[1],1.07 ± 0.038
C[C@@H]1CN([C@@H](C)CO)C(=O)c2cc(NC(=O)Nc3cccc4ccccc34)ccc2O[C@@H](C)CCCCO[C@@H]1CN(C)S(=O)(=O)c1cn(C)cn1,viability index,[1],0.949 ± 0.081
C[C@@H]1CC(=O)NCC/C=C\C[C@H](c2ccc3c(c2)OCO3)NC1=O,viability index,[1],1.059 ± 0.0056
C[C@@H]1CN([C@@H](C)CO)C(=O)CCCn2nncc2CO[C@H]1CN(C)S(=O)(=O)c1cn(C)cn1,viability index,[1],1.07 ± 0.065
C[C@H]1CN([C@@H](C)CO)C(=O)c2cc(N(C)C)ccc2O[C@@H]1CN(C)CC1CCCCC1,viability index,[1],1.01 ± 0.12
COc1ccc2c3c([C@@H](CO)N(C[C@]33CN(C3)C(=O)Cc3ccncc3)C(=O)Nc3ccc(F)cc3)n(C)c2c1,viability index,[1],0.974 ± 0.085
COc1ccc2c3c([C@@H](CO)N(C[C@]33CN(Cc4ccccc4F)C3)C(=O)Nc3ccc(F)cc3)n(C)c2c1,viability index,[1],0.791 ± 0.066
COc1ccc2c3c([C@H](CO)N(C[C@]33CN(Cc4ccccc4F)C3)C(=O)Nc3ccc(F)cc3)n(C)c2c1,viability index,[1],1 ± 0.091
O=C(Cc1cccnc1)N1CC(=O)N2[C@H](CO)[C@H](c3ccc(C#CC4CCCCC4)cc3)[C@H]2C1,viability index,[1],0.801 ± 0.073
O=C(Cc1cccnc1)N1CC(=O)N2[C@H](CO)[C@@H](c3ccc(C#CC4CCCCC4)cc3)[C@H]2C1,viability index,[1],1.04 ± 0.06
COc1cccc(C#Cc2ccc([C@H]3[C@@H](CO)N4C(=O)CN(C(=O)Cc5cccnc5)C[C@H]34)cc2)c1,viability index,[1],0.804 ± 0.11
CCCNC(=O)N1CC(=O)N2[C@H](CO)[C@H](c3ccc(C#Cc4cccc(OC)c4)cc3)[C@@H]2C1,viability index,[1],1.02 ± 0.062
COc1cccc(C#Cc2ccc([C@@H]3[C@H](CO)N4C(=O)CN(C(=O)Cc5cccnc5)C[C@@H]34)cc2)c1,viability index,[1],0.904 ± 0.094
COc1cccc(C#Cc2ccc([C@@H]3[C@@H](CO)N4C(=O)CN(C(=O)Cc5cccnc5)C[C@H]34)cc2)c1,viability index,[1],1.01 ± 0.084
CCCNC(=O)N1CC(=O)N2[C@H](CO)[C@@H](c3ccc(C#Cc4cccc(OC)c4)cc3)[C@H]2C1,viability index,[1],0.936 ± 0.075
COc1cccc(C#Cc2ccc([C@H]3[C@@H](CO)N4C(=O)CN(C(=O)Cc5ccccc5)C[C@H]34)cc2)c1,viability index,[2],0.778 ± 0.047
O=C(Cc1cccnc1)N1CC(=O)N2[C@H](CO)[C@@H](c3ccc(C#CC4CCCCC4)cc3)[C@@H]2C1,viability index,[1],1.07 ± 0.032
COc1cccc(C#Cc2ccc([C@H]3[C@@H](CO)N4C(=O)CN(C(=O)c5ccccc5)C[C@H]34)cc2)c1,viability index,[2],0.754 ± 0.074
COc1cccc(C#Cc2ccc([C@H]3[C@H](CO)N4C(=O)CN(C(=O)Cc5cccnc5)C[C@@H]34)cc2)c1,viability index,[1],0.945 ± 0.048
COc1cccc(C#Cc2ccc([C@H]3[C@H]4CN(C(=O)Cc5cccnc5)CC(=O)N4[C@H]3CO)cc2)c1,viability index,[1],1.057 ± 0.0037
CO[C@@H]1CN(C)C(=O)c2cc(NS(C)(=O)=O)ccc2OC[C@@H](C)N(C(=O)C2CCOCC2)C[C@@H]1C,viability index,[1],1.17 ± 0.07
CN(C)C(=O)c1ccc(-c2ccc([C@@H]3[C@@H]4CN(Cc5ccc6c(c5)OCO6)C[C@H]3N4)cc2)cc1,viability index,[1],1.05 ± 0.098
COc1ccc2c3c([C@H](CO)N(Cc4ccncc4)C[C@]33CN(C3)C(=O)C3CCCCC3)n(C)c2c1,viability index,[1],1.03 ± 0.079
O=C(C1CCOCC1)N1CC(=O)N2[C@@H](CO)[C@H](c3ccc(C#CCc4ccccc4)cc3)[C@@H]2C1,viability index,[1],1.084 ± 0.0042
C[C@@H](NC(=O)[C@@H]1[C@@H](CO)[C@@H]2Cn3c(ccc(-c4ccccc4)c3=O)[C@@H]2N1C)c1ccccc1,viability index,[1],1.05 ± 0.015
O=C(C[C@@H]1C[C@@H]2c3cc(NS(=O)(=O)c4ccc(F)cc4)ccc3O[C@@H]2[C@H](CO)O1)N1CCc2ccccc2C1,viability index,[1],1.13 ± 0.069
COCC(=O)N1CC(=O)N2[C@H](CO)[C@H](c3ccc(C#CC4CC4)cc3)[C@H]2C1,viability index,[1],1.11 ± 0.027
CCN(C[C@@H]1N[C@@H](CO)[C@H]1c1ccc(-c2ccc(F)cc2)cc1)C(=O)CN(C)C,viability index,[1],0.711 ± 0.021
CN(C[C@H]1N[C@@H](CO)[C@H]1c1ccc(-c2ccc(F)cc2)cc1)C(=O)C1CCC1,viability index,[1],0.971 ± 0.025
CCS(=O)(=O)N(C)C[C@@H]1N[C@H](CO)[C@@H]1c1ccc(-c2ccccc2F)cc1,viability index,[1],1.05 ± 0.031
O=C(C[C@@H]1CC[C@H]2NC[C@@H](O)COC[C@@H]2O1)NC1Cc2ccccc2C1,viability index,[1],0.9847 ± 0.0032
O=C(C[C@H]1CC[C@H]2NC[C@@H](O)COC[C@@H]2O1)Nc1ccc(-c2ccccc2)cc1,viability index,[1],0.997 ± 0.036
CCc1csc(N2[C@H](CO)[C@H](c3ccccc3)[C@@H]2CN(C)C(=O)C2CCC2)n1,viability index,[1],1.03 ± 0.059
C/C=C/c1ccc([C@H]2[C@@H](CO)N(c3nc(CC)cs3)[C@H]2C#N)cc1,viability index,[1],1.09 ± 0.035
CCc1csc(N2[C@H](CO)[C@H](c3ccccc3)[C@@H]2CNC)n1,viability index,[1],0.372 ± 0.18
